Screening data as filed in PubChem.
G9a block = qHTS Assay for Inhibitors of Histone Lysine Methyltransferase G9a | G9a H3K9 monomethylation, AlphaScreen, 2 h | Potency, µM (series often up to 102 µM), usual class: inhibitors | hit rate 8.8% among 350,000 | AID 504332, 2011; note: nearly all actives have a fitted effect of over 75% in size
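AlphaScreen read-out: biotin-H3K9 peptide (500 nM) methylation by 20 nM enzyme with 20 uM SAM, 2 h at room temperature after 15 min compound preincubation; anti-monomethyl H3K9 antibody plus donor/acceptor beads, 10 min dark.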
BAZ2B block = qHTS Assay for Inhibitors of BAZ2B; Bromodomain adjacent to zinc finger domain protein 2B (Homo sapiens), Q9UIF8; AlphaScreen BAZ2B-H3K14Ac peptide displacement; Potency, µM (highest dose often 114 µM), usual class: inhibitors; hit rate 4.4% among 360,000; note: nearly all actives have a fitted effect of over 60% in size
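AlphaScreen displacement: compounds (up to 110uM) incubated 30 min at room temperature with a preformed 50 nM BAZ2B/50 nM biotinylated H3K14Ac peptide complex in PBS pH 7.4 with Tween-20. Donor and acceptor beads at 10 ug/mL final added, 20 min light-protected before reading.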
Six1-Eya2 blk = qHTS Assay for Inhibitors of the Six1/Eya2 Interaction | Homeobox protein SIX1 (Homo sapiens) + Protein phosphatase EYA2 (Homo sapiens), … | AlphaScreen GST-Six1/His-Eya2 binding, biochemical; active compounds read low | activity change, % (test concentration not listed) | hit rate 0.56% among 360,000; in the data active = activity change below about -65%; inconclusive = mostly about -30% to -63%
Target sequence (O00167 whole entry, looked up): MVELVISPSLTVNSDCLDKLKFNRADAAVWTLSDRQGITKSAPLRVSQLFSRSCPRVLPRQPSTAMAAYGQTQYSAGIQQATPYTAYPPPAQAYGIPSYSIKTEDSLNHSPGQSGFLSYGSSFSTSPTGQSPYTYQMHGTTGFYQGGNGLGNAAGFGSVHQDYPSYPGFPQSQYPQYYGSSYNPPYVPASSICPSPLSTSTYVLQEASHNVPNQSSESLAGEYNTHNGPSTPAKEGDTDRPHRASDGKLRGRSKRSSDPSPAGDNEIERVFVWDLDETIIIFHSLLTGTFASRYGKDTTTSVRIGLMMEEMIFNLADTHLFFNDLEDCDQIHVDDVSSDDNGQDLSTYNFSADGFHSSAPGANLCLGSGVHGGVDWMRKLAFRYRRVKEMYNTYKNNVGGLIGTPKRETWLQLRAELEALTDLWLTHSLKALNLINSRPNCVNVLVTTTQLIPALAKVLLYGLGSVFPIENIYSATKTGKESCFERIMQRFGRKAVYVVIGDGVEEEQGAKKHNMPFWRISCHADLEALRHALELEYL
Target sequence (Q15475 whole entry, looked up): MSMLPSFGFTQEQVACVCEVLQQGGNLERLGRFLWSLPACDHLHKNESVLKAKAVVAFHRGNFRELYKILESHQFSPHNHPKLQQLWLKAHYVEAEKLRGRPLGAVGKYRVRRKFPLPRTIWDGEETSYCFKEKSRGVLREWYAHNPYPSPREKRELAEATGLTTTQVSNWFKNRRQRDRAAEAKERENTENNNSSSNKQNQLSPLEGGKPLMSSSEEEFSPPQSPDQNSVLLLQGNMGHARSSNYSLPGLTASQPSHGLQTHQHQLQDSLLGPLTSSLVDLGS
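Homogeneous AlphaScreen proximity assay pairing GST-Six1 with His-tagged Eya2 (added as 5X mix: 250 nM and 500 nM) in 50 mM Tris pH 8.0, 300 mM NaCl, 1 mM TCEP. Glutathione donor and nickel acceptor beads; 1 h, 37 °C, dark.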
JMJD2A Tudor inh = qHTS Assay for Inhibitors of JMJD2A-Tudor Domain; AlphaScreen JMJD2A-Tudor / H3K4me3 peptide binding; Lysine-specific demethylase 4A (Homo sapiens), O75164; Potency, µM (titrated, usually from 114 µM), actives largely listed as inhibitors; hit rate 4.4% among 390,000; note: nearly all actives have a fitted effect of over 50% in size
CtBP-E1A blk = qHTS Assay for Inhibitors of the CtBP/E1A Interaction. CtBP / adenovirus E1A interaction (AlphaScreen). AlphaScreen GST-E1A/His-CtBP binding, 1536-well; active compounds read low. activity change, % (no concentration beside the values). hit rate 0.49% among 340,000. AID 651724, 2012; in the data active = activity change below about -65%; inconclusive = mostly about -30% to -63%
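Steps: dispense buffer (Tris pH 8.0, NaCl 300 mM, TCEP 1 mM, BSA, Tween 20); add 5X protein mix (GST-E1A, His-CtBP, 125 nM each); pin 23 nL compound; 2 h at 37 °C, dark; add 5X beads (50 ug/mL); 1 h; read.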
HP1b binding inh = HTS for Inhibitors of HP1-beta Chromodomain Interactions with Methylated Histone Tails; Chromobox protein homolog 1 (Homo sapiens), P83916; AlphaScreen HP1-beta / biotin-H3K9me3 peptide binding; Potency, µM (titrated, usually from 114 µM), actives largely listed as inhibitors; hit rate 0.56% among 390,000; note: nearly all actives have a fitted effect of over 70% in size
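Compound inhibition of the preformed complex between 50 nM HP1-beta and 50 nM biotinylated H3K9me3 peptide was read by AlphaScreen. Buffer was PBS pH 7.4 with 0.01% Tween-20. Incubations ran 30 min at room temperature, with 10 ug/mL donor/acceptor beads.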
Numbers stand for hits; 0 = inactive; ? = inconclusive; - = not tested or not shown; [ ] = another dose, or the depositor's remark. A selection: hits, their analogues and other compounds. The true share with any hit is near 10%. Unless noted, calls come from the whole dose curve; as a rule, active = well fitted inhibition curve with a large enough effect; inconclusive = small, poorly fitted or top-dose-only effect; inactive = no such curve, though single readings can be large or run the other way.

SMILES | G9a block | BAZ2B block | Six1-Eya2 blk | JMJD2A Tudor inh | CtBP-E1A blk | HP1b binding inh
Cc1cccc(C(=O)NC(=S)Nc2ccc(Cc3ccncc3)cc2)c1 | 32µM | ? | 0 | ? | 0 | 0
Cc1cc(OC(C)C(=O)NCCCN2CCOCC2)c2c(C)cc(=O)oc2c1 (centres undefined) | 0[0.0925 µM] | 0 | 0 | 0 | - | 79µM
CC1(C)CC(Cc2ccc(C(F)(F)F)cn2)N(C(=O)OC(C)(C)C)C1 (centres undefined) | - | - | 0 | - | 0 | -
COc1cccc(NC(=O)c2ccc(NC(=O)C3CC(=O)OC34CCCCC4)cc2)c1 (centres undefined) | 0 | 0 | ? | 0 | -80 | 0
Fc1ccc(Nc2nc(NCc3ccco3)nc3nccnc23)cc1 | - | - | - | 0 | - | 0
O=[N+]([O-])c1ccc(N2CCCC2)cc1N1CCCC1 | 0[12.7 µM] | 25µM | ? | 45µM | ? | 16µM
O=C(NCCc1c[nH]c2ccccc12)C1CCC(Cn2c(=S)[nH]c3ccccc3c2=O)CC1 (centres undefined) | 0 | 0 | 0 | 0 | 0 | 0
CCOc1ccc(-c2nnc(SCC(=O)Nc3ccc4c(c3)c3ccccc3n4CC)n2N)cc1 | ? | 71µM | 0 | ? | 0 | 0
COc1cccc(Cc2n[nH]c(=S)n2Cc2ccco2)c1 | 7.94µM | 0 | 0 | 14.1µM | 0 | 0
NC(=O)C[n+]1cccc2ccccc21 | ? | 0 | 0 | 22µM | 0 | 0
COc1ccc(/C=N/n2cnc3c([nH]c4ccc(F)cc43)c2=O)cc1CN1CCCC1 | 40µM | 0 | 0 | 0 | 0 | ?
CC1(c2ccccc2)NC(=O)N(CC(=O)Nc2ccc(Cl)c(S(=O)(=O)N3CCCCC3)c2)C1=O (centres undefined) | 0 | 0 | 0 | 0 | 0 | 0
CCCN1C(=O)c2cc(C(=O)O)ccc2C1O (centres undefined) | ? | 56µM | 0 | 89µM | 0 | 0
COc1ccc(-c2nc3cnc(OC)nc3n(CCc3ccccc3)c2=O)cc1 | 0[0.501 µM] | - | - | - | - | -
O=S(=O)(Nc1c(S(=O)(=O)c2ccccc2)c2nc3ccccc3nc2n1C1CCCCC1)c1ccccc1 | 0 | 0 | 0 | 0 | 0 | 0
COc1ccc(CN2CCNC(=O)C2CC(=O)NC2CCCC2)c(C)c1C (centres undefined) | 45µM | ? | 0 | 20µM | 0 | 0
O=C(CSc1cccc[n+]1[O-])c1ccc(Cl)s1 | 10µM | 0 | 0 | 0 | 0 | 0
COc1ccccc1OCC(=O)NC1CCCc2ccccc21 (centres undefined) | 0 | 0 | 0 | 0 | 0 | 0
Cc1ccc(-n2c(-c3c(-c4ccccc4)noc3C)n[nH]c2=S)cc1 | 0.56µM | 0 | 0 | 0 | 0 | 0
CC(C)Nc1nc(NC(C)C)nc(OCCOC(=O)c2ccccc2)n1 | 0 | 0 | 0 | 0 | 0 | 0
COc1ccc(Cl)cc1C(=O)Nc1sc2c(c1C(=O)OC(C)C)CCCC2 | 0 | 0 | - | 0 | - | 0
C[C@H]1CN([C@@H](C)CO)C(=O)CCCn2nncc2CO[C@@H]1CN(C)C(=O)NC1CCCCC1 | - | - | 0 | - | 0 | -
CC1(C)OCC(CNC(=O)c2[nH]c(C(F)(F)F)nc2-c2ccccc2)O1 (centres undefined) | - | - | ? | - | 0 | -
CCOc1ccc(OCCOCCNCCOC)cc1 | ? | 0 | 0 | 10µM | 0 | 0
COCc1cc(C)nc(SCC(=O)c2ccc(O)c(O)c2)c1C#N | 10µM | 0 | 0 | 22µM | 0 | 0
SMILES | G9a block | BAZ2B block | Six1-Eya2 blk | JMJD2A Tudor inh | CtBP-E1A blk | HP1b binding inh
Cc1cccc(C)c1OCc1cn(CC(=O)c2ccc(O)cc2)nn1 | - | - | 0 | 89µM | 0 | 0
COc1ccc(S(=O)(=O)N(CCc2ccccc2)CC(=O)NCc2ccc(C)cc2)cc1 | 0 | 0 | - | 0 | - | 0
COc1ccc(C(CC(=O)N2CCN(c3ccccc3)CC2)c2c(OC)cc(OC)c3c(-c4ccccc4)cc(=O)oc23)cc1 (centres undefined) | ? | 40µM | - | - | - | -
COC(=O)c1ccccc1NC(=O)c1ccccc1SC | 8.9µM | 0 | 0 | 0 | 0 | 0
Cc1cc(OCCCn2c(CCNC(=O)C3CCCCC3)nc3ccccc32)ccc1Cl | 0 | 0 | - | 0 | - | 0
COc1ccccc1C1=Nn2c(nnc2-c2cccc(OC)c2OC)SC1 | - | - | - | 0 | - | -
